The subject of the assay is PPARg:RXRa DBDmut IVT, anti-RXR (DBD mutation: RXRa K156A/R161A, NR concentration 270 nM, RXRa partner concentration 90 nM). Kind of assay: PBM binding z-score (relative to random genomic background probes); higher = stronger binding; sequences stand for … in GC…GCGATTGACAGCGTAGAATGAAGG
In short, it runs like this: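 Antibodies against each partner of ligand-free nuclear receptor dimers (one per run) detected binding on custom Agilent 4×180K protein-binding microarrays after 1 h incubation. The double-stranded probes had 34-nt variable regions carrying direct-repeat seeds, single-nucleotide variants, half-site ablations and random human genomic background sequences. Binding z-scores, from regression-normalized fluorescence, use the random background probes as reference.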
In the case of CAAACTAGGTCGAAGGTCAAAGTCGAGCCAACCA, the PBM binding z-score came to 6.36.

GCGACTGGGGCATCAGCAGGTTACTATAACTTAA returned a PBM binding z-score of 4.13.

CGAACGAGGCCATGAGTTGATAGCAAATGCCGAT yielded a PBM binding z-score of 1.62.

For the sequence ATCGAAATGTCGACGAGGTGAGTATACACCGTTT, the PBM binding z-score is -0.343.

Take CCTACTGCGCCAAAAAGGTCATTGATGCCGATAA: the PBM binding z-score amounted to 0.459.

TAGCCTAGGTCATGCGAGCCAGTATAGTGTCGGC displayed a PBM binding z-score of 1.99.

Regarding CCTATTTGGTCAAGGTCACACACGCTATAGGTAC, the PBM binding z-score is 2.33.

Consider GGAAAGAGGGCAAGTTGATAGCAGAGTTTGATGG, for which the PBM binding z-score was determined as 3.57.

As for ATACGTAGGTTAGCTGGGGTCATTCAGACTAGGC, the PBM binding z-score came to 0.981.

The sequence GGAACGAGGGCAAGTTTATAGCAGAGTTTGATGG displayed a PBM binding z-score of 3.91.

Turning to TAGCCTAGGTCAGATCGGGCCAGTTTACGCTATA, the PBM binding z-score is 0.41.

With CCTTACGGCTCACGAGGTTATAGCACGACGAGCG, the PBM binding z-score is -0.0471.

Consider GCTTTTAGATCAAGGTTAAGAAAGACTAAGCTAA, for which the PBM binding z-score was found to be 0.974.

Take CGTCCAAGGTTAAAGGTCAGTGAAGAGATGACGG: the PBM binding z-score amounted to 1.93.

Take AGAATGAGGTTGTACGTAGATCAGGGAAGAAAGT: the PBM binding z-score is -0.0167.

In the case of CCTAGCAGTCCAATCTGGGTCACTCAAGGCTTGA, the PBM binding z-score was determined as 3.55.

Sequence AGAACGAGGGCACGCTGAGTCGATAGCAGAGTAG gave a PBM binding z-score of 4.27.

For AGAATGAGGTTATACGTATATCAGGGAAGAAAGT, the PBM binding z-score stood at 2.88.

In the case of TCTAGTTGGTCAATGGTCACACACTCGAAATGCG, the PBM binding z-score was 2.15.

For the sequence GGAACGAGGGCAAAGTAGATAGCATCTGTCGACG, the PBM binding z-score is 4.05.

As for AATACAGGGTCACTAGGACAGAGTAGGTACGAAT, the PBM binding z-score was 3.86.

In turn, GTATCAAGGTGAATAGGTCGTTGATGAGTAGGCG had a PBM binding z-score of 3.31.

Take AGAATGTGGTTATACGTAGATCAGGGAAGAAAGT: the PBM binding z-score was -0.104.

In the case of GCTCGGAGGACAAGGTCAGAGCTTTGTCCGTAGA, the PBM binding z-score is -0.433.

Consider CGTCAAAGTTCAACTAAGGTAGCGTAAAGCACGC, for which the PBM binding z-score was 0.387.

CCTTACGGGTCAAGCTTATAGCACGGGTGGTACG returned a PBM binding z-score of 2.26.

For TTACCAAGGTGAGCTGAGGTCGTTGACCCAACTC, the PBM binding z-score is 0.928.

On to ATCTCGAGGTAAAGATAGTTCAGTGAATGCAAAT, for which the PBM binding z-score was -0.0258.

As for GCGACTGGGGCAAAGCAGGTTACCATAAGGTTGG, the PBM binding z-score is 4.62.

As to CCCTACGGGTCAAGGTTATAGCACGGGTGGTACG, the PBM binding z-score was -0.17.

TCATTTAGGTAATACAGGTGAAAGTCGGCATCTA: the PBM binding z-score is 3.53.

On to CCTCGGAGGAGAACAGGAGGTCAGAGCTGCCAGA, for which the PBM binding z-score was -0.418.

CCTGCTAGGTCATCGTCAGCTAATCTACAGTATG gave a PBM binding z-score of 4.49.

CGTCCATGGTCAATGCTAGGTCAGTGAAAGCATT displayed a PBM binding z-score of 0.278.

For AGAACGAGGGCCCGCTGAGTTGATAGCAGAGTAG, the PBM binding z-score was -0.75.

On to CCGCGGAGGACAGAAGGTCAGAGCTGTCCGCTTT, for which the PBM binding z-score was -0.00504.

Sequence TCTTGTAGATCAAGCAGGTTATGAAAGCCTGAGT gave a PBM binding z-score of 1.29.

Turning to ACTAGCAAGCCAAGGGTCACTCAAGATTAGTCCG, the PBM binding z-score is -0.0877.

Turning to CTACCAAGGTGAACAAGGTCGCTGATTACTATTC, the PBM binding z-score is 2.41.

Take TCGAGTAGGTTACCAATGGGGTATTCAGCTTTCT: the PBM binding z-score was found to be 3.18.

For the origin of these results see the supplement of paper PMC6555819.
